Compounds with a hit are over-represented: about 4.7% of the library has one in this group of screens.
rCAG binder: binds r(CAG) RNA repeats; inhibition, % at 3 µM; r(CAG) RNA repeat, TO-PRO-1 dye displacement fluorescence; hit rate 1.3% among 370,000;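 active = inhibition above the plate cutoff, the mean of all test compounds on that plate plus 3 SD, cut at about 35% in these data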;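 also: 0% = DMSO alone and 100% = 100 µM mitoxantrone as full dye displacement; higher means more dye released from RNA so lower well fluorescence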
ADAM10 inh: inhibitors of human ADAM10; AID 720582; hit rate 0.62% among 370,000; inhibition, % at 7 µM; O14672; recombinant ADAM10, EDANS/DABCYL FRET peptide cleavage, 3 h;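 active = inhibition above a per-campaign cutoff equal to the mean of compounds falling between control-based bounds plus 3 SD, cut at about 20% in these data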;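 also: 0% = DMSO wells while the 100% control is not disclosed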
MPTP block: inhibitors of mitochondrial permeability transition pore. isolated mouse mitochondria, Ca2+ swelling absorbance, 30 min. inhibition, % at 10 µM. hit rate 1.4% among 360,000. AID 602449;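 active = inhibition of 50% or more, scaled per plate between neutral and stimulator controls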;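 also: 0% = DMSO wells given calcium and 100% = 1 mM EGTA wells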
ADAM17 inh: inhibits human ADAM17. P78536. recombinant ADAM17, EDANS/DABCYL FRET peptide cleavage. inhibition, % at 6.95 µM. hit rate 0.83% among 370,000;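 active = inhibition above the mean of compounds lying between control limits plus 3 SD, set per campaign, cut at about 8.5% in these data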;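 also: 0% = DMSO-only wells as the low control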
DSG3 Ab inh: blocks pemphigus antibody binding to human desmoglein-3 | hit rate 0.48% among 310,000 | DSG3-coupled beads, scFv-anti-DSG3-GFP binding, flow cytometry; hits give low values | AID 588358 | binding (percent of control), % at 10 µM;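 active = binding more than 3 SD below its plate's average and above zero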;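 also: hits lower antibody fragment binding to DSG3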
Target sequence (P32926 whole entry, looked up, the tested form may be a part): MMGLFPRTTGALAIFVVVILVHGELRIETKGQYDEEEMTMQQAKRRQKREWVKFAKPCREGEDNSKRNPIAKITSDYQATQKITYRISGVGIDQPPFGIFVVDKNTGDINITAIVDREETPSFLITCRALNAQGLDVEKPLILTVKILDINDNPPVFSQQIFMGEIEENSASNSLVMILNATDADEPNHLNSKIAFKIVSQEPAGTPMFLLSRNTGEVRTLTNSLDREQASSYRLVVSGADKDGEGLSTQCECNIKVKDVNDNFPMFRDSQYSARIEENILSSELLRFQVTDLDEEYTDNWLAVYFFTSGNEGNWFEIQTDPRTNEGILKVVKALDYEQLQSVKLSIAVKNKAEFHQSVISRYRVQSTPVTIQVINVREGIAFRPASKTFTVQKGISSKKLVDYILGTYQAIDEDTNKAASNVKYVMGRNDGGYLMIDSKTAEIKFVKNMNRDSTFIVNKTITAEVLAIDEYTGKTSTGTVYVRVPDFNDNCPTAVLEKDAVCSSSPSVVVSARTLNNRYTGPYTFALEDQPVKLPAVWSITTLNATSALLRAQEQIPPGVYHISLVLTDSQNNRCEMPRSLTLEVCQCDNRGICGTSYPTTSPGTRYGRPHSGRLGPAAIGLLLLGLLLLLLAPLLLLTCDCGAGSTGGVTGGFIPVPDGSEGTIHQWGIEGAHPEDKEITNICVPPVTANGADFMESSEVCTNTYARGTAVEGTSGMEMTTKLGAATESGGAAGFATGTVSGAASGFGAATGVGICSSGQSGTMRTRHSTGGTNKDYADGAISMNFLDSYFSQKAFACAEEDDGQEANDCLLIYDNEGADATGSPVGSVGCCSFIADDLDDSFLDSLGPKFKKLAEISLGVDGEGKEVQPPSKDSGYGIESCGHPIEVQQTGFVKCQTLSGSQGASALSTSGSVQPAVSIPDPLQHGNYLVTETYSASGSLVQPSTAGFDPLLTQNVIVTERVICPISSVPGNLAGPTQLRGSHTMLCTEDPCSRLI
proKLK7 act: proKLK7 (human) activation, primary screen; P49862; purified proKLK7, EDANS-DABCYL substrate fluorescence; 100% is mature enzyme control, 0% vehicle; activation, % at 7 µM; hit rate 0.9% among 370,000;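 active = activation above the mean of all tested compounds plus 3 SD, computed per campaign excluding outliers beyond control limits, cut at about 13% in these data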
Active calls of the source: *; · = not tested or not shown.

SMILES | rCAG binder | ADAM10 inh | MPTP block | ADAM17 inh | DSG3 Ab inh | proKLK7 act
CNC[C@@H]1OCc2cnnn2CCCC(=O)N([C@H](C)CO)C[C@H]1C | 0 | -11 | 0 | -6 | 115 | -1
CCCCN(CCCC)C(=O)c1cc(Cl)ccc1[N+](=O)[O-] | -6 | -1 | 0 | -3 | -27* | 0
Cc1cc(C)nc(SCc2ccc(C(=O)N/N=C/c3ccc(C(=O)O)cc3)cc2)n1 | 19 | 6 | -1 | -1 | 27* | 0
CC(=O)c1cccc(NC(=O)C2CCCN2S(=O)(=O)c2ccccc2C(F)(F)F)c1 (stereo not drawn) | 3 | -4 | 0 | -6 | 69* | -1
O=c1c2c([N+](=O)[O-])cc([N+](=O)[O-])cc2nc2ccccn12 | 10 | 1 | 2 | 1 | 100 | 1
Cc1ccc(CN2C(=O)N/C(=C\c3cccn3-c3cccc(C(=O)O)c3)C2=O)cc1 | 47* | -8 | 1 | -2 | 103 | 0
CCOc1ccc(/C=C/C2=Cc3c(sc(NC(=O)CSc4n[nH]c(N)n4)c3C#N)C(C)(C)C2)cc1 | 43* | -20 | -1 | -8 | 81* | 0
C=CCn1c(N2CCN(c3ccc(OC)cc3)CC2)nc2c1c(=O)n(C)c(=O)n2C | -11 | 0 | 1 | -2 | 107 | 0
Fc1ccc(CSc2ncnc3c2oc2ccccc23)cc1 | 5 | 8 | 2 | 4 | 69* | 0
O=C1NC[C@H](CCCCN2CCN(CCC3CCCCC3)C(=O)C2=O)N(CCc2ccccc2)C1=O | 1 | -5 | 0 | -2 | · | 0
Cc1ccc(C)c(S(=O)(=O)Nc2ccc3oc(C)c(C(=O)O)c3c2)c1 | 29 | -4 | -3 | 5 | 85* | 0
Cc1ccc(NC(=O)Cc2ccc([N+](=O)[O-])cc2)c(Br)c1 | 2 | -5 | 2 | -1 | 6.2* | -1
C=CCn1c(N2CCN(c3ccc(OC)cc3)CC2)nc2c1c(=O)[nH]c(=O)n2C | -4 | 2 | -2 | -4 | -12* | 0
N#CC1C(=O)NC(=O)C(C#N)C12CCCc1sccc12 (stereo not drawn) | 2 | -11 | 0 | -1 | 103 | 1
COc1ccc(NC(=O)c2cc(-c3ccc(F)cc3OC(C)C)n[nH]2)c(OC)c1 | 6 | 17 | 1 | 7 | · | 0
COc1ccc(OC)c(NC(=O)COC(=O)CCC2CCCC2)c1 | 0 | -2 | -3 | 1 | · | 0
COc1ccccc1OCCNc1cc(N2CCCCC2)ccc1[N+](=O)[O-] | -2 | -1 | 6 | -1 | 113 | -1
Cc1ccc(NC(=O)CN2C(=O)N/C(=C/c3cc(C)n(-c4cccc(C(=O)O)c4)c3C)C2=O)cc1 | 71* | -138 | 2 | -53 | 96 | 1
COc1ccc(CCn2c(NN)nc3c2c(=O)[nH]c(=O)n3C)cc1 | 7 | -78 | 3 | -21 | 79* | 0
COc1ccc(C2c3ccc4ccccc4c3Oc3ncn(CCO)c(=N)c32)cc1 (stereo not drawn) | · | · | -2 | · | 118 | ·
C=CC[C@@H](CC(=O)N(CCO)Cc1ccccc1)C(=O)N[C@@H](COC(=O)[C@@H](CC=C)Cc1ccc(F)cc1)Cc1ccccc1 | 0 | 23* | 0 | 13* | · | 0
O=c1c2c([N+](=O)[O-])cc([N+](=O)[O-])cc2sn1-c1ccc(Br)cc1 | · | · | 1 | · | -121* | ·
Cn1c(SCC(=O)Nc2cc(Cl)cc(Cl)c2)nnc1-c1ccc2nonc2c1 | -1 | 10 | 6 | -1 | 96 | 1
Cc1nc(N)sc1-c1csc(Nc2ncccn2)n1 | 17 | 0 | 0 | -5 | -54* | -1
C=CC[C@@H](CC(=O)N(CCO)Cc1ccccc1)C(=O)N[C@H](COC(=O)[C@@H](CC=C)Cc1ccc(F)cc1)Cc1ccccc1 | -2 | 33* | 2 | 14* | 104 | 0
SMILES | rCAG binder | ADAM10 inh | MPTP block | ADAM17 inh | DSG3 Ab inh | proKLK7 act
COC(=O)c1ccc(-c2sc3nc(N4CCOCC4)c4c(c3c2N)CC(C)(C)OC4)o1 | 11 | -52 | 0 | -14 | 38* | -2
Cc1ccc(S(=O)(=O)NC(=S)c2ccccc2)cc1 | 6 | 1 | -1 | -1 | 96 | 0
O=c1c2c([N+](=O)[O-])cc([N+](=O)[O-])cc2sn1Cc1ccccc1 | 3 | -4 | 4 | 0 | 37* | 0
O=C(CN(c1ccc(Cl)cc1)S(=O)(=O)c1ccc(Cl)c([N+](=O)[O-])c1)NCCc1ccc(F)cc1 | 1 | 7 | 37 | -1 | 45* | 0
O=C(CN(c1ccc(Cl)cc1)S(=O)(=O)c1ccc(Cl)c([N+](=O)[O-])c1)NCCc1ccccc1 | 4 | -2 | 7 | -4 | 98 | 1
CC1(Oc2cccc(F)c2)CCN(Cc2csc3ccccc23)C1 (stereo not drawn) | 2 | -5 | 0 | -2 | · | 0
CC(C)c1ccc(CCNC(=O)CSC(=S)N2CCCC2)cc1 | -7 | 4 | -1 | 0 | 97 | 0
Cc1cc(C)cc(NC(=O)C(OC(=O)c2cc[n+]([O-])cc2)c2ccccc2)c1 (stereo not drawn) | 1 | -6 | 1 | -3 | · | 0
Cc1ccc(-c2nc(Nc3ccccc3)n[nH]2)cc1 | 4 | 15 | 2 | -1 | 37* | -1
Cc1ccc(NC(=O)CNc2cccc(S(=O)(=O)N3CCCCC3)c2)cc1F | 5 | 10 | 5 | 5 | 101 | 0
Nc1nc(-c2ccccc2)cs1 | 0 | 2 | 0 | -5 | 99 | 0
COc1ccc(C(C(=O)NC2CCCCC2)N(C(=O)c2sc(C)nc2C)c2ccccc2)cc1 (stereo not drawn) | -2 | 2 | -1 | 0 | 92 | 0
C=CC[C@@H](CC(=O)N(CCO)Cc1ccccc1)C(=O)NC[C@@H](OC(=O)[C@@H](CC=C)Cc1ccc(F)cc1)c1ccccc1 | -6 | 20 | 1 | 10.0* | 97 | 0
O=C(Nc1ccc(S(=O)(=O)N2CCOCC2)cc1)c1ccc2c(c1)S(=O)(=O)c1ccccc1C2=O | 0 | -3 | -2 | -2 | 100 | 0
CC1(C)Cc2c(c(N3CCOCC3)nc3sc(C(N)=O)c(N)c23)CO1 | 6 | -169 | 3 | -80 | 106 | 5
COc1ccccc1NS(=O)(=O)c1ccc2oc(SCc3ccc(F)cc3)nc2c1 | 4 | -6 | 7 | -4 | 97 | -1
CCC1=NN2C(=N)/C(=C\c3ccc(OCc4cc(=O)n5nc(CC)sc5n4)c(OC)c3)C(=O)N=C2S1 | 21 | -85 | 0 | -31 | 62* | -1
